The list is not random: actives were taken first. Their share in the collection is about 10%.
HPGD block = HPGD (human) dehydrogenase inhibition. Potency, µM, for inactives: top-dose activity change, negative = inhibition, usual class: inhibitors. purified HPGD, NADH fluorescence kinetic, PGE2 substrate. 150,000 tested, 4.3% active; also: potency is read from the fitted curve at half-maximal effect
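20 nM HPGD preincubated 15 min at room temperature with compound in 50 mM Tris-HCl pH 8, 0.01% Tween 20. Started with 1 mM NAD+ and 30 uM prostaglandin E2; NADH fluorescence (360/450 nm) read 5 times over 30-s intervals, last minus first.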
Lamin A splicing = changes lamin A minigene splicing in HeLa cells. HeLa LMNA splicing GFP/RFP minigene ratio, 48 h. Potency, µM (series often up to 46.1 µM), for inactives: at the highest dose ratio change, negative = inhibition, usual class: inhibitors. 200,000 tested, 0.01% active; active = well fitted inhibition curve with a large enough effect in the signal ratio, with a control signal flat, not every such curve was filed as active; inconclusive = small, poorly fitted or top-dose-only effect, or effect the other way, or a change in a side signal; the % refers to the signal ratio; also: potency is read from the fitted curve at half-maximal effect
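S3 HeLa stable clones carrying a lamin A-EGFP splicing minigene plus DsRed2 were seeded at 600 cells/well in Opti-MEM with 2% FBS, pin-dosed and incubated 48 h at 37°C. Acumen cytometry (488 nm) gave the GFP/RFP total-intensity ratio.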
ALDH1A1 inh = blocks purified human ALDH1A1 activity. 220,000 tested, 7.3% active. Purified ALDH1A1, NADH fluorescence, propionaldehyde substrate. Potency, µM (top dose mostly 75.3 µM), without a hit: at the highest dose activity, negative = inhibition, actives largely listed as inhibitors. P00352;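 also: potency is read from the fitted curve at half-maximal effect; plate controls were no enzyme wells and a reference inhibitor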
PNC assembly inh = inhibitors of perinucleolar compartment assembly | PC3M PTB-GFP, PNC prevalence imaging, 16 h; stronger effect = lower value | activity change (PNC), negative = inhibition, % at 10 µM | 140,000 tested, 3.1% active | AID 2417;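 active = readout at or below -70, meaning at least 70% loss of cells showing the perinucleolar compartment, a nuclear body marking cancer cells; inconclusive = readout between -30 and a set limit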;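 also: plate controls were DMSO wells for no effect and camptothecin positive control wells for full effect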
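Read-out is percentage of cells bearing a perinucleolar compartment, from automated 20x imaging of fixed, Hoechst-stained PC3M PTB-GFP cells. Cells were seeded 4 h, then exposed 16 h to compound (23 nl of library stock) in duplicate plates.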
12-hLO inh = inhibitors of human 12-lipoxygenase (ALOX12); P18054; purified 12-hLO, xylenol orange hydroperoxide absorbance; Potency, µM (highest dose often 57.1 µM), without a hit: at the highest dose activity change, negative = inhibition, actives largely listed as inhibitors; 150,000 tested, 0.12% active; AID 1452; active = well fitted inhibition curve with a large enough effect; inconclusive = small, poorly fitted or top-dose-only effect; also: potency is read from the fitted curve at half-maximal effect; nearly all actives have a fitted effect of over 55% in size
Target sequence (P18054 whole entry, looked up): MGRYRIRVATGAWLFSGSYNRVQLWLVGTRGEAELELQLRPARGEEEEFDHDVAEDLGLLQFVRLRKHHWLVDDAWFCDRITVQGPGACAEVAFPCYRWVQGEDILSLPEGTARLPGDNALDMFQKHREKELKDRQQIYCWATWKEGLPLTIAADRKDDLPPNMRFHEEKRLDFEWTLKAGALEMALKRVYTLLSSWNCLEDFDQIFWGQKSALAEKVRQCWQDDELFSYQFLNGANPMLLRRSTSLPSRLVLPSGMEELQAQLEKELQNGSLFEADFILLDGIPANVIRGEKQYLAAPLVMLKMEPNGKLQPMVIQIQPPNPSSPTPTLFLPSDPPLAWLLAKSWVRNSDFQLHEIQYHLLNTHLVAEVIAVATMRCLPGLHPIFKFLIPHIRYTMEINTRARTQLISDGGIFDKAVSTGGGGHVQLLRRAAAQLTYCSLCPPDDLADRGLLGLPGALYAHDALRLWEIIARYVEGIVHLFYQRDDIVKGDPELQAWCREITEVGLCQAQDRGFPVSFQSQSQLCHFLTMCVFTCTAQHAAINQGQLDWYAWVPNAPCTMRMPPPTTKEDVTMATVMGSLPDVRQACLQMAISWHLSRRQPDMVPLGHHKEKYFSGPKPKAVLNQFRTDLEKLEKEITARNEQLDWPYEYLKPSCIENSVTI
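150 nM 12hLO, 25 mM Hepes pH 7.0 + 0.01% Triton X-100; cpd preinc 15 min RT; 40 uM arachidonic acid, 30 min RT; Fe-XO 30 min; A573/A405 ratio as read-out.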
Numbers without * were called inactive; ? = inconclusive; nt = no result shown; [ ] = another dose, or the depositor's remark. Unless noted, calls follow the shape of the dose curve; as a rule, active = well fitted inhibition curve with a large enough effect (not every such curve was filed as active); inconclusive = small, poorly fitted or top-dose-only effect, or another doubt; inactive = no such curve, though single readings can be large or run the other way. Unless noted, % is scaled to controls: 0 for no effect and ±100 for the full control effect.

SMILES | HPGD block | Lamin A splicing | ALDH1A1 inh | PNC assembly inh | 12-hLO inh
Cn1c(=O)[nH]c(=O)c2c1nc(CN1CCN(c3cccc(Cl)c3)CC1)n2CCc1ccccc1 | -1.0% | 6.0% | 14.1µM* | ? | 4.8%
C=CCN(C(=O)CSC1=NC(=O)CN1C(C)=O)c1nc(C)c(-c2ccccc2)s1 | nt | nt | 6.31µM* | nt | nt
CCOC(=O)c1c(C)n(-c2ccc(C)cc2)c2c(C(C(C)=O)C(=O)O)c(Br)c(O)c(O)c12 (configuration not stated) | 17.8µM* | -3.1% | ? | ? | ?
N#Cc1c(Cl)nc(SCc2ccccc2)nc1-c1ccccc1 | 2.82µM* | 1.2% | 31.6µM* | -25.0 | -12.0%
O=C1c2ccncc2C(=O)N1Cc1cccc(Cl)c1 | 17.8µM* | 2.4% | 0.9% | 9.1 | -5.7%
O=C(C[N+]1(CC#Cc2ccccc2)CCCCC1)c1ccccc1 | nt | -22.0%[9.22 µM] | 8.91µM* | nt | nt
CCOC(=O)c1cc(NC(=O)c2ccco2)ccc1N1CCOCC1 | nt | ? | 2.9% | nt | nt
COc1ccc(OC)c2sc(NC(=O)c3ccc(S(=O)(=O)N4CCCC4)cc3)nc12 | nt | 25.1%[46 µM] | nt | nt | nt
O=C1CC[C@@]23CCCN2C(=O)CCCC3C1 (some centres not stated) | -14.0% | nt | -0.6%[120 µM] | nt | -0.7%[0.00818 µM]
CNCC[C@H](Oc1ccccc1OC)c1ccccc1 | 6.0% | ? | 1.4% | nt | -2.1%
CCOc1ccc(NC(=S)Nc2cc(C)[nH]n2)cc1 | nt | ? | 14.1µM* | nt | nt
Cc1ccc2c(c1)N(S(=O)(=O)c1ccc(F)cc1)C(C(C)(C)C)CO2 (configuration not stated) | 1.4% | -10.8% | 6.5% | -26.5 | -2.0%
CCOc1ccccc1OCCOCCN1CC(C)OC(C)C1 (configuration not stated) | 0.8% | -4.3% | -9.6% | -87.4* | -3.2%
COc1ccc(C(=O)N2CCC3(CCCN(Cc4ccc(C#N)cc4)C3)CC2)cc1 | -11.4% | nt | -10.2% | nt | -13.3%
CCCCC(=O)N1CCN(c2ccc(OC)cc2[N+](=O)[O-])CC1 | 14.1µM* | ? | ? | -10.6 | -0.4%
C[C@H]1Cc2c(COc3ccccc3)nc3c(c2CO1)CN(S(=O)(=O)c1ccc2c(c1)OCCN2C)CC3 | -10.1% | ? | -15.1%[13.5 µM] | nt | -0.3%[11.4 µM]
CCOC(=O)N1CCN(CC(=O)Nc2ccc(Oc3ccccc3)cc2)CC1 | -3.5% | ? | 25.1µM* | -15.3 | 3.2%
COc1cc(/C=C2\SC(=O)N(Cc3ccc(Cl)cc3)C2=O)cc([N+](=O)[O-])c1O | nt | ? | 2.51µM* | nt | nt
COc1ccc(NCc2nnc(SCC(=O)Nc3cc(C(F)(F)F)ccc3Cl)o2)cc1 | -14.0% | 15.6% | 28.2µM* | -18.3 | -11.7%
Cc1c(-c2ccccc2)oc2c(C(=O)N3CCN(c4ccc([N+](=O)[O-])cc4)CC3)cccc2c1=O | -17.8% | -10.7% | 3.55µM* | 8.1 | -2.8%
Cc1cccc(N2CCN(CC(=O)NCC3CCCCC3)CC2)c1C | 1.4% | ? | -6.1% | 0.5 | -4.7%
Cc1ccccc1OCC(=O)N1N=C(C(F)(F)F)CC1(O)C(C)(C)C (configuration not stated) | -10.6% | -6.8% | 14.1µM* | -3.1 | -5.9%
CCOC(=O)c1c(NC(=O)c2cc(-c3ccc(Cl)s3)nc3ccccc23)sc(C(N)=O)c1C | -5.5% | 1.1% | 7.1% | -21.0 | 1.6%
Cc1coc(C)c1C(=O)CC1(O)C(=O)Nc2cc(Cl)cc(Cl)c21 (configuration not stated) | -4.0% | 16.6% | 3.16µM* | ? | ?
CC(C)CNC(=O)c1nc(-c2ccccc2)n(-c2ccccc2)n1 | -1.8% | 10.2% | 12.6µM* | ? | -8.1%
SMILES | HPGD block | Lamin A splicing | ALDH1A1 inh | PNC assembly inh | 12-hLO inh
Cc1cc(NC(=O)CSc2nnnn2-c2ccccc2)no1 | nt | ? | 15.8µM* | nt | nt
COc1ccc2nc(SCC(=O)N3CCCCC3)c(C#N)cc2c1 | nt | -0.3%[46 µM] | ? | nt | nt
CCOC(=O)C1=C(C)C(c2cccc(Oc3ccccc3)c2)NC(=S)N1 (configuration not stated) | -10.0% | ? | 0.562µM* | -12.0 | ?
COc1cc(C2C(=O)N(C3CCCCC3)CC(=O)N2C2CCCC2)ccc1OC(C)C (configuration not stated) | nt | -7.0%[46 µM] | nt | nt | nt
C/C(CCN1CCCc2nc(C)c(C)cc21)=N\OC[C@@H](C)[C@H](OCc1ccccc1)C(C)C | nt | nt | -10.0%[13.5 µM] | nt | nt
O=C(CSc1ncn(-c2ccccc2)n1)N1CCN(c2ccccc2)CC1 | 28.2µM* | -3.5% | 14.1µM* | -18.3 | -6.7%
O=C1NC2=C(C(=O)c3ccccc32)C(c2ccccc2)N1 (configuration not stated) | -23.7% | 7.4% | 15.8µM* | -11.1 | -6.6%
CCN(CC)c1ccc(C(=O)N2CCN(Cc3ccccc3)CC2)cc1 | -13.6% | ? | 11.8% | 8.8 | 1.4%
CNC(=O)c1nn(-c2ccc(Cl)cc2)ccc1=O | -23.3% | -4.3% | -8.4% | 17.2 | -1.4%
CC1=C(C(=O)OCC(C)C)C(c2ccccc2Cl)NC(=O)N1C (configuration not stated) | -17.2% | -1.5% | 20µM* | 13.2 | -19.1%
Cc1noc(C)c1C(=O)N1CCC[C@@]2(CCN(Cc3nccs3)C2)C1 | -2.9% | nt | 0.8% | nt | -3.0%
O=C(O)C[C@@H](C(=O)O)C1c2ccccc2-c2ccccc21 | -9.1% | nt | 9.1%[13.5 µM] | nt | 7.0%[11.4 µM]
CSc1nnc(CNC(=O)C23CC4CC(CC(C4)C2)C3)n1Cc1ccccc1 | 1.0% | -0.9% | -10.0% | -115.1* | -0.4%
O=c1oc2ccccc2c(NCc2ccccc2)c1[N+](=O)[O-] | 25.1µM* | ? | 11.2µM* | ? | -3.7%
Cc1cc(-c2nnc(SCC(=O)Nc3ccccc3C(F)(F)F)o2)c(C)n1-c1ccccc1 | -15.4% | 0.2% | 11.2µM* | 31.5 | 0.0%
Cc1nn(-c2ccccc2)c(Cl)c1C(=O)NCc1cccs1 | 10µM* | -8.3% | -1.4% | ? | -0.2%
CC(C)C(c1nnnn1Cc1cccs1)N1CCN(c2ccccc2)CC1 (configuration not stated) | -1.2% | -0.9% | ? | -26.7 | 0.0%
Cc1cccc(Cn2c(=O)n(CC3CCC(C(=O)NC(C)C)CC3)c(=O)c3sccc32)c1 (configuration not stated) | nt | 19.4%[46 µM] | nt | nt | nt
Cc1nn(-c2ccccc2)c2c1C1(C(=O)N(C(C)C)c3ccccc31)C(C#N)=C(N)O2 (configuration not stated) | -6.0% | -0.4% | 1.12µM* | -9.9 | -5.1%
Cn1c(=O)c2c(nc(CN3CCN(C(=O)c4ccco4)CC3)n2Cc2ccccc2)n(C)c1=O | -5.0% | 0.4% | 12.6µM* | ? | 4.6%
CN(c1ccc(O)cc1)c1nc(-c2ccccc2)cs1 | 15.8µM* | ? | 9.1% | ? | -4.9%
COc1ccccc1-n1c(-c2cccnc2)n[nH]c1=S | -13.6% | 3.1% | ? | -2.6 | -1.1%
S=C(NC1CCCCC1)c1ccc2c(c1)OCO2 | 20µM* | 6.4% | ? | 17.4 | -11.7%
CCOc1ccc(NC(=O)C2CC(=O)N3CCCN=C3S2)cc1 (configuration not stated) | 0.8% | 10.9% | 14.1µM* | 18.0 | -0.4%
Cc1sc(NC(=O)C2CCCCC2C(=O)O)c(C(N)=O)c1C (configuration not stated) | -4.5% | 3.2% | 1.3% | 29.6 | -6.1%
CCC(C)NC(=O)CN1C(=O)c2cccnc2Sc2ccccc21 (configuration not stated) | nt | -11.7%[46 µM] | nt | nt | nt

Screening results deposited in PubChem BioAssay by National Center for Advancing Translational Sciences (NCATS).
